# Assay results from PubChem BioAssay (NCATS).
# Results filed as inconclusive are left out. Entries that show only a call come without a potency. Calls of active or inactive are those of the source. Calls come from the whole dose curve; as a rule, active = well fitted inhibition curve with a large enough effect; inconclusive = small, poorly fitted or top-dose-only effect; inactive = flat fitted curve, though single readings scatter.
# Test: qHTS to identify inhibitors of the type 1 interferon - major histocompatibility complex class I in skeletal muscle: primary screen against the NCATS LOPAC collection (AID 1347405);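 note: lytic HiBiT luminescence reporting HLA-B protein level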
# Details: iHSKM muscle cells, IFN-b-induced MHC-I HiBiT luminescence, 24 h; series mostly up to 45.9 µM
# Procedure, shortened: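 CRISPR-engineered immortalized human myoblasts (C25cl48) with HiBiT fused to endogenous HLA-B*08:01, stimulated with 4 ng/ml IFN-beta. LOPAC compounds tested as a 7-point 1:4.3 titration (top 46 uM final), 24 h at 37 C; lytic HiBiT luminescence read.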
# Potency is the fitted concentration of half-maximal effect.
row,SMILES,Potency
1,COc1ccccc1CNCCCCCCNCCCCCCCCNCCCCCCNCc1ccccc1OC,inactive
2,C[N+](C)(C)CCOP(=O)(O)OP(=O)([O-])OC[C@H]1O[C@@H](n2ccc(N)nc2=O)[C@H](O)[C@@H]1O,inactive
3,CNC(=O)[C@H]1O[C@@H](n2cnc3c(NCc4cccc(I)c4)ncnc32)[C@H](O)[C@@H]1O,inactive
4,CCCCCCCCCCCCCCCCCCN(CCCCCCCCCCCCCCCCCC)CCCN(CCO)CCO,inactive
5,O=C(O)CC1CCCc2ccccc2C1O (stereo not given),inactive
6,O=P(O)(O)C(Cl)(Cl)P(=O)(O)O,inactive
7,Brc1cc2c(cc1[C@H]1Nc3ccccc3[C@H]3C=CC[C@H]31)OCO2,inactive
8,OC[C@H]1O[C@@H](n2cnc3c(NC4CCCC4)ncnc32)[C@H](O)[C@@H]1O,inactive
9,O=c1[nH]c2cc(C(F)(F)F)ccc2n1-c1cc(C(F)(F)F)ccc1O,inactive
10,O=[N+]([O-])c1ccc(CSc2ncnc3c2ncn3[C@@H]2O[C@H](CO)[C@@H](O)[C@H]2O)cc1,inactive
11,CSc1nc(N)c2ncn([C@@H]3O[C@H](COP(=O)(O)OP(=O)(O)OP(=O)(O)O)[C@@H](O)[C@H]3O)c2n1,inactive
12,O=C1C(SCCO)=C(SCCO)C(=O)c2ccccc21,10 µM (active)
13,O=C1/C(=C/c2ccsc2)CC/C1=C\c1cccs1,inactive
14,NC(=S)c1ccc[n+]([C@@H]2O[C@@H](COP(=O)([O-])OP(=O)(O)OC[C@H]3O[C@@H](n4cnc5c(N)ncnc54)[C@H](OP(=O)(O)O)[C@@H]3O)C(O)C2O)c1 (stereo not given in full),inactive
15,CC1(C)CCC=[N+]1[O-],inactive
16,O=C1NC(=O)c2c1c(-c1ccccc1)cc1[nH]c3ccc(O)cc3c21,14.1 µM (active)
17,COCCOc1cc2ncnc(Cl)c2cc1OCCOC,inactive
18,CN1CCc2cc(NC(=O)Nc3cccnc3)ccc21,inactive
19,Clc1ccc(N2CCN(Cc3c[nH]c4ncccc34)CC2)cc1,inactive
20,CCC(CO)Nc1nc(NCc2ccccc2)c2ncn(C(C)C)c2n1 (stereo not given),15.8 µM (active)
